Assay results taken from PubChem BioAssay AID434927 (Sanford-Burnham Center for Chemical Genomics, 2010).
The source made the active and inactive calls.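 The calls were made as follows: active = inhibition above about 23% in any of six single-dose repeats (limit read from the data); inactive = the rest.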

Biological target: Intestinal-type alkaline phosphatase (Homo sapiens) (UniProt P09923)
Test: human IAP inhibitors, confirmation, biochemical, luminescence, single concentration, uHTS hits (AID 434927);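 also: plate controls were DMSO wells with enzyme for no effect and wells lacking enzyme for full effect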
Conditions: purified human IAP, CDP-Star luminescence, 30 min; at 8.3 µM; hits give high values

Chain of Intestinal-type alkaline phosphatase (Homo sapiens) (P09923 whole entry, looked up): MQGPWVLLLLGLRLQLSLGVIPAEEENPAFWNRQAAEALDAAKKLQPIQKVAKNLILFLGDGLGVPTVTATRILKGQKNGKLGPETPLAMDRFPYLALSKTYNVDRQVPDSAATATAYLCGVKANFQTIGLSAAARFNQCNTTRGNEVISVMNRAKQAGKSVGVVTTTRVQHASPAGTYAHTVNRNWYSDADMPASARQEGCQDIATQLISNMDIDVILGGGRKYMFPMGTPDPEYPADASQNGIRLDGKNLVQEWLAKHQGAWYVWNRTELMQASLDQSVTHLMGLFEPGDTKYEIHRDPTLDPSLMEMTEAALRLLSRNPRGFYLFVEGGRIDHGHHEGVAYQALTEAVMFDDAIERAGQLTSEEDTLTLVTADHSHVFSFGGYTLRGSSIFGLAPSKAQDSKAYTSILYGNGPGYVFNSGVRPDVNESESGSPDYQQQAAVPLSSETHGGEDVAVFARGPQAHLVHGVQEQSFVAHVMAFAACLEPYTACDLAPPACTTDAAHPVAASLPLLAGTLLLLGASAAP

inhibition, active:
CCOC(=O)c1c(C)[nH]c(C(=O)N/N=C/c2cc([N+](=O)[O-])ccc2O)c1C 29.6%
O=C1Nc2ccc(Br)cc2C12NNc1ccccc1O2 (centres undefined) 35%
O=c1c(O[C@@H]2O[C@H](CO)[C@@H](O)[C@H](O)[C@H]2O)c(-c2ccc(O)c(O)c2)oc2cc(O)cc(O)c12 48%
CNc1nnc(-c2cc3ccccc3oc2=O)s1 33.1%
COc1cc(/C=C/C(=O)OCC(=O)NC(=O)NC2CCCCC2)ccc1OC(F)F 78.7%
CCc1nnc(NC(=O)CSc2nnc(C)c(=O)n2N)s1 41.3%
Cc1cc2cc3c(cc2nc1SCC(=O)Nc1nc(C)c(C)s1)OCO3 43.9%
COc1ccc(C2=Nc3cc(C)ccc3OC2)cc1 58.3%
CC(C)CCNc1ncnc2c1nnn2Cc1ccccc1Cl 40.2%
Cc1cc(C(=O)NC2CC(C)(C)Cc3c2cnn3-c2ccccc2)n[nH]1 (centres undefined) 62.1%
Cc1ccc2c(c1)nnc1nnc(SCC(=O)O)n12 33.9%
O=C(N/N=C/c1c(O)ccc2ccccc12)c1[nH]ncc1Br 42.8%
COc1ccc(NC(=O)CCN2CCN(S(=O)(=O)c3cc(Cl)ccc3OC)CC2)cc1 35.6%
O=C(CSc1nc(-c2cccs2)cc(C(F)(F)F)n1)NCc1ccccc1 36.7%
Cc1ccc(NCc2ccc([N+](=O)[O-])s2)cc1 26.1%
CCOC(=O)c1cnc(-n2nc(C)cc2C)nc1NNc1nc(C)cc(C)n1 71.7%
O=C(NNC(=S)NCc1ccco1)c1ccccc1Br 41.4%

inhibition, inactive:
COc1ccc(O)c(/C=N/NC(=S)NCCc2ccccc2)c1 -91.2%
Cc1cc(C)c2nc(SCC(=O)NNC(=O)c3ccco3)c(C)cc2c1 -58.7%
C=CCN1C(=O)/C(=C\C=C2\N(C)c3ccccc3C2(C)C)SC1=S -267%
O=C(NNc1ncnc2c1cnn2-c1ccc(F)cc1)c1ccco1 -47.2%
CC1(C)C[C@@H](O)CC2(C1)C[C@]1(C)CC(O)[C@H]2C(C)(C)C1 (some centres undefined) -93.3%
COc1ccc(C(=O)Nc2cccc3c2C(=O)NC3=O)cc1S(=O)(=O)N1CCOCC1 -85.1%
CN(C)c1ccc(N=Nc2ccccc2Br)cc1 -104%
Cc1ccc(NC(=O)NNC(=O)c2cc3ccccc3cc2O)cc1 -69.5%
O=C(NCCCN1CCOCC1)c1ccc2c(c1)N(Cc1ccc(Cl)cc1)C(=O)c1ccccc1S2=O (centres undefined) -47.5%
CCC1CCCCN1C1Sc2ccc(C(=O)OC)cc2NC1=O (centres undefined) -69.1%
c1ccc(-c2cccc(-c3ccccn3)n2)nc1 -113%
Cc1ccc(S(=O)(=O)N(CC(=O)Nc2ccc(C)cc2C)C(=O)N2CCN(C)CC2)cc1 -55.4%
O=C(NNC(=S)NC(=O)c1ccccc1)c1cccnc1 -320%
O=C1C2C3C=CC(C3)C2C(=O)N1c1n[nH]c(-c2cccnc2)n1 (centres undefined) -82.5%
COc1ccc2nc3cc(Cl)ccc3c(Nc3cc(CN4CCCC4)c(O)c(CN4CCCC4)c3)c2n1 -60.1%
CC(=O)c1ccc(NC(=O)C2CCCN2S(=O)(=O)c2cccs2)cc1 (centres undefined) -85.1%
CCCCOc1cccc(C2/C(=C(\O)c3ccc4c(c3)OCCO4)C(=O)C(=O)N2CCN2CCOCC2)c1 (centres undefined) -90.6%
